Measured values from PubChem BioAssay.
Calls of active or inactive are those of the source.

Experiments:
[1] = E. coli DRC41 culture turbidity changes, primary screen, E. coli filamentation inducer project, strain DRC41, OD650, 48 h (AID 1152);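 also: E. coli MC1000 strain DRC41 lacking acrAB efflux pump and sulA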; settings: E. coli DRC41 (acrAB sulA), higher = more signal, called active from +8 up or from −8 down
[2] = small-molecule binders of probe aLefty1, primary screen, biochemical, small-molecule microarray, 635/667 nm fluorescence (AID 1153); settings: higher = more signal;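 also: score merges spot fluorescence with signal-to-noise ratio from the scanned slide images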
[3] = PSAC antagonists in infected red cells, primary screen, cell-based, P. falciparum Indochina, OD700, 1 h (AID 1154); settings: P. falciparum Indochina infected RBC osmotic lysis, higher = more signal, called active from +8 up or from −8 down
[4] = PSAC antagonists in infected red cells, primary screen, cell-based, P. falciparum Indochina, OD700, 2 h (AID 1155);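 also: lysis reports solute entry through the parasite surface anion channel PSAC; channel blockers reduce lysis of infected cells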; settings: P. falciparum Indochina infected erythrocytes, osmotic lysis OD700; higher = more signal, called active from +8 up or from −8 down
[5] = osmotic lysis modulators in infected erythrocytes, primary screen, PSAC antagonist project, cell-based, P. falciparum Indochina, OD700, 3 h (AID 1156); settings: higher = more signal, called active from +8 up or from −8 down
[6] = PSAC antagonists in infected red cells, primary screen, cell-based, P. falciparum Indochina, OD700, 18 h (AID 1157); settings: P. falciparum Indochina infected erythrocytes, osmotic lysis OD700, 18 h; higher = more signal, called active from +8 up or from −8 down
[7] = modulators of S6 phosphorylation in cells, primary screen, cell-based, A549, cytoblot, luminescence, serum-stimulated (AID 1158); settings: A549 phospho-S6 cytoblot, 5 h, higher = more signal;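 also: serum-stimulated A549 lung adenocarcinoma cells; signal is phosphorylated S6 detected by cytoblot immunostaining with HRP secondary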
[8] = biological target: NADPH oxidase 2 (Homo sapiens) (UniProt P04839); experiment: NOX2-dependent H2O2 signal modulators, primary screen, NOX inhibitor project, cell-based, HEK293-NOX2, PMA-stimulated, Amplex Red fluorescence (AID 1159); settings: 45 min, higher = more signal, called active from +8 up or from −8 down; also: test concentration not given here
NADPH oxidase 2 (Homo sapiens), sequence (P04839 whole entry, looked up): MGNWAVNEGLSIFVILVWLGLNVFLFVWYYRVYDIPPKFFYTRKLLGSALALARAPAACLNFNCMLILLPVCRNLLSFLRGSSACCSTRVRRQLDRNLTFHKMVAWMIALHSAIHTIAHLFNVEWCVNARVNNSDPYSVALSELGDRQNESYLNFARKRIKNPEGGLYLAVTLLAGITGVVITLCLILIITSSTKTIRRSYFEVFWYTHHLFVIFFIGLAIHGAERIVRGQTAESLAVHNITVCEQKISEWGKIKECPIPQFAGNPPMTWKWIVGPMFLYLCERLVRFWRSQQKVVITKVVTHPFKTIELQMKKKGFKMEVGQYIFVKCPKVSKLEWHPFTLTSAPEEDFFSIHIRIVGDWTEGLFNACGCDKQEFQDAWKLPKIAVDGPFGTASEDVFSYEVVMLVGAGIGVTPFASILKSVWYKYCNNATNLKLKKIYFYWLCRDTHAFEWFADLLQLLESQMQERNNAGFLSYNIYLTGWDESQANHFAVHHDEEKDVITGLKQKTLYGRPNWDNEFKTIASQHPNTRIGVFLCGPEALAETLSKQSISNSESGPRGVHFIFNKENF

[9] = biological target: NADPH oxidase 4 (Homo sapiens) (UniProt Q9NPH5); experiment: NOX4-dependent H2O2 signal modulators, primary screen, NOX inhibitor project, cell-based, HEK293-NOX4, tetracycline-induced, Amplex Red fluorescence (AID 1160); settings: 45 min, higher = more signal, called active from +8 up or from −8 down
NADPH oxidase 4 (Homo sapiens), sequence (Q9NPH5 whole entry, looked up): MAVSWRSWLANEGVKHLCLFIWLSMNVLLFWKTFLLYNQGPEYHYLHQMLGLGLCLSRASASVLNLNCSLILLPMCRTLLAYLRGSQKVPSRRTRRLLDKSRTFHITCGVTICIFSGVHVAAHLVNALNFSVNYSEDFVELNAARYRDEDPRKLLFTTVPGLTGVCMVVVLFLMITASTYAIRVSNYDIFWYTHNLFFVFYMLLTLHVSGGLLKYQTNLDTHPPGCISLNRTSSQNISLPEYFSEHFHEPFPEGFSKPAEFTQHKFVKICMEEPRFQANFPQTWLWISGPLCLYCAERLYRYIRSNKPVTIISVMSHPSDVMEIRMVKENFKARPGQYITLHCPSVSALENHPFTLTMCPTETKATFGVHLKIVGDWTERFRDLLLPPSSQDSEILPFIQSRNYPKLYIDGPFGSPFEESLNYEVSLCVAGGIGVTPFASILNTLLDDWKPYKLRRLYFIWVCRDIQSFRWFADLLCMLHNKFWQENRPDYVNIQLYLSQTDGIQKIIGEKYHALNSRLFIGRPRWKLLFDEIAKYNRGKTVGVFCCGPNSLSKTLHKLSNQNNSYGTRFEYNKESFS

[10] = biological target: NADPH oxidase 5 (Homo sapiens) (UniProt Q96PH1); experiment: NOX5-dependent H2O2 signal modulators, primary screen, NOX inhibitor project, cell-based, HEK293-NOX5, Amplex Red fluorescence (AID 1161); settings: HEK293-NOX5, ionomycin, 45 min, higher = more signal
NADPH oxidase 5 (Homo sapiens), sequence (Q96PH1 whole entry, looked up): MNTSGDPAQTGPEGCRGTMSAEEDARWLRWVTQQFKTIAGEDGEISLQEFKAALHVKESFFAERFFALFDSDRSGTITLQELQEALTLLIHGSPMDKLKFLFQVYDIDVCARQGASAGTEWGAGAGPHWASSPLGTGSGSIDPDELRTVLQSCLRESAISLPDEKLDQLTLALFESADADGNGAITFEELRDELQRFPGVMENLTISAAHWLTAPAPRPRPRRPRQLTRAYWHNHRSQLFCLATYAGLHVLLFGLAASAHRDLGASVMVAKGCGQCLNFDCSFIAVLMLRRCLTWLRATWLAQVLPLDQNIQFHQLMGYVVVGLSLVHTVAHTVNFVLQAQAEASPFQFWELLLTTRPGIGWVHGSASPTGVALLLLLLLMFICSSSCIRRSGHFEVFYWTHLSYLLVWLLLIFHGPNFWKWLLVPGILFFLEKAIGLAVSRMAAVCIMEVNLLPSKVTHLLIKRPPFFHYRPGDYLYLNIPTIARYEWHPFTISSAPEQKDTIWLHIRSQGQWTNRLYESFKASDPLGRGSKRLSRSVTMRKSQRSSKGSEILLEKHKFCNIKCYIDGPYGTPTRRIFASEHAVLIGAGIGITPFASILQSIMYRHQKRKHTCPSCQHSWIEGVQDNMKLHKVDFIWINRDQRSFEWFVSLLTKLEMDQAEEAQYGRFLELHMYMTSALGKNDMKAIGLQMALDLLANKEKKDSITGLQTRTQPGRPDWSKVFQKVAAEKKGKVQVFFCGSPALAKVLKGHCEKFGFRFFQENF

[11] = A549 cell viability effects, profiling panel, calcein-AM fluorescence, 48 h, basal (AID 1162); settings: higher = more signal; also: test concentration not given here
[12] = adipocyte viability effects, profiling panel, cell-based, 3T3-L1 adipocytes, calcein-AM fluorescence, 48 h, basal (AID 1163); settings: 3T3-L1 adipocytes viability, higher = more signal; also: test concentration not given here
[13] = HepG2 cell viability effects, profiling panel, calcein-AM fluorescence, 48 h, basal (AID 1164); settings: higher = more signal; also: test concentration not given here
[14] = MM1S cell viability effects, profiling panel, calcein-AM fluorescence, 48 h, basal (AID 1165); settings: higher = more signal;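 also: viability of MM1S multiple myeloma cells under basal unstimulated conditions; test concentration not given here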
[15] = basal RPMI8226 viability, no added stimulus, profiling panel, cell-based, calcein-AM fluorescence, 48 h, PK04 Diversity Set (AID 1166); settings: RPMI8226 myeloma viability, higher = more signal;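 also: cells grown under basal conditions without added stimulus; test concentration not given here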
[16] = basal HepG2 mitochondrial membrane potential changes, profiling panel, cell-based, JC-1 fluorescence, 24 h, 100 nL compound (AID 1167); settings: higher = more signal; also: test concentration not given here
[17] = basal 3T3-L1 adipocyte mitochondrial potential changes, profiling panel, cell-based, JC-1 fluorescence, 3T3-L1 adipocytes, 24 h, 100 nL compound (AID 1168); settings: JC-1 mitochondrial fluorescence, higher = more signal, called active from +8 up or from −8 down; also: test concentration not given here
[18] = basal RPMI8226 mitochondrial membrane potential changes, profiling panel, cell-based, JC-1 fluorescence, 24 h, 100 nL compound (AID 1169); settings: RPMI8226 myeloma, JC-1 mitochondrial potential fluorescence, higher = more signal; also: test concentration not given here
[19] = basal MM1S mitochondrial membrane potential changes, profiling panel, cell-based, JC-1 fluorescence, 24 h, 100 nL compound (AID 1170); settings: higher = more signal; also: test concentration not given here
[20] = A549 lung cancer cell viability effects, profiling panel, resazurin fluorescence, 24 h, PK04 Diversity Set (AID 1171); settings: higher = more signal, called active from +8 up or from −8 down; also: test concentration not given here

Compound	z-score [1]	composite z-score [2]	z-score [3]	z-score [4]	z-score [5]	z-score [6]	z-score [7]	z-score [8]	z-score [9]	z-score [10]	z-score [11]	z-score [12]	z-score [13]	z-score [14]	z-score [15]	z-score [16]	z-score [17]	z-score [18]	z-score [19]	z-score [20]
CC(C)[C@H](NC(=O)OC(C)(C)C)[C@@H](O)CC(=O)C(C)(C)C	0.14 (inactive)	-0.267	-0.0522 (inactive)	0.0094 (inactive)	0.155 (inactive)	0.126 (inactive)	0.372	2.2 (inactive)	0.34 (inactive)	0.195	-0.0305	-1.02	0.483	0.514	-0.0779	0.136	-0.148 (inactive)	-0.988	-1.13	-0.242 (inactive)
O=C1C=C[C@@H](O)[C@@H]2[C@@H]3C(=O)N(c4cccc(Oc5ccccc5)c4)C(=O)[C@@H]3CC[C@@H]12	-1.65 (inactive)	-0.103	0.641 (inactive)	-0.158 (inactive)	-0.441 (inactive)	-1.07 (inactive)	0.249	0.472 (inactive)	-0.433 (inactive)	0.283	-0.496	1.38	0.0765	-1.03	-2.47	0.111	0.717 (inactive)	-0.618	-0.72	-0.869 (inactive)
CC1(C)O[C@H]2OC([C@H](O)CON3C(=O)c4ccccc4C3=O)[C@H](O)[C@H]2O1 (stereo not given in full)	0.336 (inactive)	-0.352	-0.36 (inactive)	-0.215 (inactive)	-0.356 (inactive)	-0.266 (inactive)	-0.339	0.821 (inactive)	0.146 (inactive)	0.145	0.23	0.0217	0.0029	-0.963	-0.486	-0.249	-0.143 (inactive)	-0.484	0.658	0.368 (inactive)
C=CC[C@@H]1C=C[C@H](ON=CC[C@@H]2C=C[C@H](OC(C)=O)[C@@H](COC(C)=O)O2)[C@@H](CO)O1	0.4 (inactive)	0.455	0.551 (inactive)	0.538 (inactive)	-0.0293 (inactive)	0.393 (inactive)	0.166	-0.893 (inactive)	0.319 (inactive)	1.03	0.452	-0.5	0.347	0.114	-0.445	0.169	-0.01 (inactive)	-0.131	-0.838	-0.286 (inactive)
C[C@@H]1CC[C@H]2C(=O)O[C@@H](CN=[N+]=[N-])CN2[C@H]1c1ccc(Br)cc1	-2.31 (inactive)	-0.35	25.4 (active)	8.11 (active)	1.59 (inactive)	2.16 (inactive)	0.476	-3.99 (inactive)	-3.91 (inactive)	-0.668	-3.8	0.254	-4.54	-3.04	-4.07	-2.08	-0.62 (inactive)	-1.18	-1.33	-0.487 (inactive)
COc1ccc(O[C@H]2C=C[C@@H](C#Cc3ccccc3)O[C@@H]2CO)cc1	0.311 (inactive)	0.042	2.26 (inactive)	0.323 (inactive)	-0.24 (inactive)	-0.144 (inactive)	0.297	1.33 (inactive)	-0.196 (inactive)	-0.196	-0.167	0.956	-1.03	-3.57	-3.67	-1.19	-0.252 (inactive)	-0.891	-1.46	0.447 (inactive)
C#CCCCON=C1C[C@@H](O)[C@@H](O)[C@@H]2[C@@H]3C(=O)N(C[C@@H]4CCCO4)C(=O)[C@@H]3CC[C@H]12	-0.25 (inactive)	-0.293	0.515 (inactive)	0.189 (inactive)	-0.0365 (inactive)	0.0603 (inactive)	0.591	-0.635 (inactive)	-1.68 (inactive)	-1	-0.549	-0.614	-1.28	0.266	0.0556	-0.241	-0.792 (inactive)	0.489	-0.149	0.019 (inactive)
C#CCCCON=C1[C@H]2CCn3c(=O)n([C@@H](CC)c4ccccc4)c(=O)n3[C@H]2[C@H](O)[C@@H]2O[C@H]12	-1.02 (inactive)	-0.101	0.957 (inactive)	0.193 (inactive)	0.461 (inactive)	0.0103 (inactive)	1.09	1.29 (inactive)	0.633 (inactive)	1.12	0.0523	0.44	-0.129	-1.77	-0.0952	-0.696	0.123 (inactive)	-0.547	-0.662	0.43 (inactive)
CC(C)=CCCC(C)=CCON=C1C[C@@H](O)[C@@H](O)[C@@H]2[C@@H]3C(=O)N(Cc4ccc5c(c4)OCO5)C(=O)[C@@H]3CC[C@@H]12	0.253 (inactive)	0.0315	31.3 (active)	5.69 (inactive)	2.24 (inactive)	1.46 (inactive)	-0.274	-1.3 (inactive)	-0.0437 (inactive)	-2.6	-0.0221	0.603	-0.53	-0.788	-0.327	-0.0991	0.581 (inactive)	0.0988	-0.909	0.25 (inactive)
C#CCCCON=C1C[C@@H](O)[C@@H](O)[C@@H]2[C@@H]3C(=O)N(C4CCCCC4)C(=O)[C@@H]3CC[C@@H]12	0.0164 (inactive)	-0.276	1.17 (inactive)	-0.164 (inactive)	-0.492 (inactive)	0.132 (inactive)	-0.25	1.13 (inactive)	0.699 (inactive)	-0.0773	-0.205	-0.117	-0.139	0.183	-1.94	-1.32	-0.462 (inactive)	-0.0811	0.431	-0.255 (inactive)
CCOC(=O)[C@H](Cc1ccccc1)NC(=O)CCC1CC(OC(=O)NCCc2ccc(F)cc2)CC2(CCCC(COC(=O)NCCOc3ccccc3)O2)O1 (stereo not given in full)	-0.558 (inactive)	0.0594	-1.41 (inactive)	0.363 (inactive)	-0.619 (inactive)	0.272 (inactive)	-0.345	1.26 (inactive)	0.767 (inactive)	0.471	0.613	-0.156	0.141	-0.565	-1.25	1.71	0.508 (inactive)	-0.218	-0.123	0.264 (inactive)
CCOC(=O)[C@H](Cc1ccccc1)NC(=O)CCC1CC(OC(=O)NCc2ccc3c(c2)OCO3)CC2(CCCC(COC(=O)NCCOc3ccccc3)O2)O1 (stereo not given in full)	0.0897 (inactive)	-0.239	-1.84 (inactive)	0.179 (inactive)	-0.0818 (inactive)	0.0514 (inactive)	-0.138	0.339 (inactive)	0.519 (inactive)	0.653	-0.794	-0.317	0.184	0.322	0.0039	2.45	0.808 (inactive)	-0.0508	-1.17	0.198 (inactive)
CON(C)C(=O)c1nnc2c(n1)[nH]c1ccccc12	-0.398 (inactive)	-0.161	1.61 (inactive)	0.235 (inactive)	-0.322 (inactive)	0.0008 (inactive)	-0.133	1.04 (inactive)	0.103 (inactive)	0.836	-0.681	0.764	0.429	-0.342	-0.0375	-0.88	0.471 (inactive)	-0.886	0.0753	0.447 (inactive)
CC(C)CN1CCc2nc(-c3ccccc3)c3c(c2C1)CO[C@@H](C)C3	0.696 (inactive)	0.123	1.56 (inactive)	0.711 (inactive)	0.61 (inactive)	0.615 (inactive)	0.418	2.18 (inactive)	-2.08 (inactive)	0.551	1.2	-0.274	0.0114	0.639	-0.409	0.462	0.0658 (inactive)	-0.0878	0.708	-0.139 (inactive)
COC(=O)C1=C(C)N(Cc2ccccc2)C2=C3C(=O)OCC[C@@H]3[C@@](O)(C(=O)OC)C(=O)N2[C@@H]1c1ccccc1	0.884 (inactive)	-0.286	0.121 (inactive)	0.132 (inactive)	0.0954 (inactive)	0.126 (inactive)	0.0012	0.0769 (inactive)	-0.0428 (inactive)	0.251	1.62	-0.792	0.24	0.489	-0.755	1.85	-1.11 (inactive)	-0.391	-0.91	0.56 (inactive)
COC(=O)[C@H](C)NC(=O)CCC1CC(OC(=O)NCc2cccc3ccccc23)CC2(CCCC(COC(=O)NCCC(C)C)O2)O1 (stereo not given in full)	0.782 (inactive)	0.423	6.93 (inactive)	0.663 (inactive)	-0.355 (inactive)	0.197 (inactive)	-0.463	1.74 (inactive)	0.703 (inactive)	1.52	0.505	-0.0667	-1.75	-3.38	-3.49	-0.653	0.112 (inactive)	-0.51	-1.82	0.236 (inactive)
